Our source for the outcome and AC50 values is PubChem BioAssay (EPA / NIEHS).

Where “and” joins values, the source holds several entries; their conditions need not be identical. Equal entries are not always repeated. More than one record can exist for a structure, and the calls need not agree. Calls of active or inactive are those of the source. The calls were made as follows: active = hit-call score of the fitted dose curve at least 0.9, where 1 is the maximum; inactive = score below 0.9.

A short description of assay [1]: BSK_CASM3C_SRB: Viability Assessment in the BioMAP Diversity Plus: CASM3C Assay (AID 2283050).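 Also: cells exposed to compound for 24 h.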 Conditions: primary human coronary artery smooth muscle cells.
Read-out in assay [2]: Thrombomodulin, THBD (gene 7056)
As to the kind of experiment: BSK_CASM3C_Thrombomodulin: BioMAP Diversity Plus: CASM3C Assay for Thrombomodulin Biomarker Activity (AID 2283051).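 Also: thrombomodulin protein level measured by ELISA 24 h after dosing.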 Conditions: primary human coronary artery smooth muscle cells; actives raise or lower the signal.

Read-out in assay [3]: Tissue Factor, F3 (gene 2152)
Briefly: BSK_CASM3C_TissueFactor: BioMAP Diversity Plus: CASM3C Assay for Tissue Factor Biomarker Activity (AID 2283052).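 Also: cell surface tissue factor protein level read by ELISA.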 To be noted: primary human coronary artery smooth muscle cells; actives raise or lower the signal.

Read-out in assay [4]: Interferon-gamma inducible Protein 10 (IP10), CXCL10 (gene 3627)
Briefly: BSK_hDFCGF_IP10: BioMAP Diversity Plus: hDFCGF Assay for Interferon-gamma inducible Protein 10 (IP10) Biomarker Activity (AID 2283053). Conditions: primary human foreskin fibroblasts; actives raise or lower the signal. The procedure, abridged: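 Cells: human dermal foreskin fibroblasts. Exposure: 24 h post-dosing. Detection: IP-10 ELISA, with values expressed against DMSO controls and fitted in both directions.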

Read-out in assay [5]: Urokinase-type plasminogen activator receptor (uPAR), PLAUR (gene 5329)
Briefly: BSK_CASM3C_uPAR: BioMAP Diversity Plus: CASM3C Assay for Urokinase-type plasminogen activator receptor (uPAR) Biomarker Activity (AID 2283054).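 Also: cell-surface uPAR protein level quantified by ELISA.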 Conditions: primary human coronary artery smooth muscle cells; actives raise or lower the signal.

Read-out in assay [6]: Vascular cell adhesion molecule 1 (VCAM1), VCAM1 (gene 7412)
As to the kind of experiment: BSK_CASM3C_VCAM1: BioMAP Diversity Plus: CASM3C Assay for Vascular cell adhesion molecule 1 (VCAM1) Biomarker Activity (AID 2283055).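 Also: VCAM-1 protein level quantified by ELISA on the cells.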 Conditions: primary human coronary artery smooth muscle cells; actives raise or lower the signal.

Read-out in assay [7]: Collagen III, COL3A1 (gene 1281)
As to the kind of experiment: BSK_hDFCGF_CollagenIII: BioMAP Diversity Plus: hDFCGF Assay for Collagen III Biomarker Activity (AID 2283056). Conditions: primary human foreskin fibroblasts; actives raise or lower the signal. The procedure, abridged:
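Cells: human foreskin fibroblasts, primary. Dosing followed by 24 h incubation, then ELISA for collagen III. Both increases and decreases scored relative to DMSO.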

Read-out in assay [8]: Epidermal growth factor receptor (EGFR), EGFR (gene 1956)
As to the kind of experiment: BSK_hDFCGF_EGFR: BioMAP Diversity Plus: hDFCGF Assay for Epidermal growth factor receptor (EGFR) Biomarker Activity (AID 2283057). To be noted: primary human foreskin fibroblasts; actives raise or lower the signal. The procedure, abridged:
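Dosing human primary skin fibroblasts, then measuring surface EGFR by ELISA at 24 h, gives the endpoint; gains and losses relative to DMSO were fitted in both directions.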

Read-out in assay [9]: Interleukin-8 (IL8), CXCL8 (gene 3576)
As to the kind of experiment: BSK_hDFCGF_IL8: BioMAP Diversity Plus: hDFCGF Assay for Interleukin-8 (IL8) Biomarker Activity (AID 2283058). To be noted: primary human foreskin fibroblasts; actives raise or lower the signal. The method in brief:
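IL-8 levels from compound-treated primary human fibroblasts were read by ELISA at 24 h, with DMSO serving as baseline for bidirectional fitting.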

Assay [10] can be described thus: BSK_hDFCGF_Proliferation: Cell Proliferation Assessment in the BioMAP Diversity Plus: hDFCGF Assay (AID 2283059).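 Also: curves fitted for both rise and fall of signal versus DMSO baseline.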 Conditions: primary human foreskin fibroblasts. The procedure, abridged: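 Primary human foreskin fibroblasts, sub-confluent; […]; 10% TCA fix, 0.1% SRB stain, A560 total protein. Gain/loss fitted bidirectionally vs DMSO control.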
Read-out in assay [11]: Macrophage colony-stimulating factor (MCSF), CSF1 (gene 1435)
As to the kind of experiment: BSK_hDFCGF_MCSF: BioMAP Diversity Plus: hDFCGF Assay for Macrophage colony-stimulating factor (MCSF) Biomarker Activity (AID 2283060). Conditions: primary human foreskin fibroblasts; actives raise or lower the signal. The method in brief: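 M-CSF levels, determined by ELISA, are taken at 24 h after dosing human skin fibroblasts. Responses in either direction are fitted with DMSO serving as the baseline.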

Assay [12] in a line: BSK_hDFCGF_SRB: Viability Assessment in the BioMAP Diversity Plus: hDFCGF Assay (AID 2283061).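 Also: cells exposed to compound for 24 h before the read.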 To be noted: primary human foreskin fibroblasts. The method in brief:
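Cells were dosed with test chemical, cultured 24 h, fixed with 10% TCA, then stained with 0.1% SRB and read at 560 nm. The fibroblasts were human foreskin primary cells, and DMSO served as baseline.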

Read-out in assay [13]: TIMP metallopeptidase inhibitor 1 (TIMP1), TIMP1 (gene 7076)
Briefly: BSK_hDFCGF_TIMP1: BioMAP Diversity Plus: hDFCGF Assay for TIMP metallopeptidase inhibitor 1 (TIMP1) Biomarker Activity (AID 2283062). To be noted: primary human foreskin fibroblasts; actives raise or lower the signal. The method in brief:
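Fibroblasts from human foreskin are treated with test chemical and harvested at 24 h. TIMP-1 is quantified by ELISA, and gain or loss of signal is scored against DMSO.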

Read-out in assay [14]: Monokine induced gamma interferon (MIG), CXCL9 (gene 4283)
As to the kind of experiment: BSK_hDFCGF_MIG: BioMAP Diversity Plus: hDFCGF Assay for Monokine induced gamma interferon (MIG) Biomarker Activity (AID 2283063). Conditions: primary human foreskin fibroblasts; actives raise or lower the signal. The method in brief: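 MIG signal, determined by ELISA, reflects 24 h chemical exposure of human skin primary fibroblasts. DMSO serves as negative control and baseline.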

Read-out in assay [15]: Matrix Metallopeptidase 1 (MMP1), MMP1 (gene 4312)
Briefly: BSK_hDFCGF_MMP1: BioMAP Diversity Plus: hDFCGF Assay for Matrix Metallopeptidase 1 (MMP1) Biomarker Activity (AID 2283064). Conditions: primary human foreskin fibroblasts; actives raise or lower the signal. The method in brief:
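Human foreskin fibroblasts exposed to chemical for 24 h; MMP1 detected by ELISA, with DMSO as baseline for bidirectional fitting.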

Read-out in assay [16]: Vascular cell adhesion molecule 1 (VCAM1), VCAM1 (gene 7412)
Briefly: BSK_hDFCGF_VCAM1: BioMAP Diversity Plus: hDFCGF Assay for Vascular cell adhesion molecule 1 (VCAM1) Biomarker Activity (AID 2283065).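 As to AC50: VCAM-1 protein level quantified by ELISA after 24 h chemical exposure.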 To be noted: primary human foreskin fibroblasts; actives raise or lower the signal. The method in brief:
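Cells are dosed, cultured for 24 h, then VCAM-1 is quantified by ELISA; signal increases and decreases are both fitted relative to DMSO.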

Read-out in assay [17]: Plasminogen activator inhibitor-1 (PAI1), SERPINE1 (gene 5054)
As to the kind of experiment: BSK_hDFCGF_PAI1: BioMAP Diversity Plus: hDFCGF Assay for Plasminogen activator inhibitor-1 (PAI1) Biomarker Activity (AID 2283066). To be noted: primary human foreskin fibroblasts; actives raise or lower the signal. The method in brief: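 Fibroblasts from human foreskin were treated with test chemical. After 24 h, PAI-1 was measured by ELISA. Activity was fitted in both directions relative to DMSO.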

Read-out in assay [18]: Intercellular Adhesion Molecule 1 (ICAM1), ICAM1 (gene 3383)
Briefly: BSK_KF3CT_ICAM1: BioMAP Diversity Plus: KF3CT Assay for Intercellular Adhesion Molecule 1 (ICAM1) Biomarker Activity (AID 2283067). Conditions: primary human keratinocytes with fibroblasts; actives raise or lower the signal. The procedure, abridged:
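Dose the keratinocyte/fibroblast co-culture, wait 24 h, measure ICAM-1 by ELISA, then fit increases or decreases against DMSO. Cytotoxicity is checked in parallel cultures by SRB total-protein staining.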

Read-out in assay [19]: Interferon-gamma inducible Protein 10 (IP10), CXCL10 (gene 3627)
As to the kind of experiment: BSK_KF3CT_IP10: BioMAP Diversity Plus: KF3CT Assay for Interferon-gamma inducible Protein 10 (IP10) Biomarker Activity (AID 2283068). Conditions: primary human keratinocytes with fibroblasts; actives raise or lower the signal. The method in brief: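 In a primary skin co-culture of keratinocytes and fibroblasts, IP-10 is quantified by ELISA at 24 h after dosing. SRB staining of parallel wells monitors overt toxicity. Curves are fitted both directions against DMSO.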

The nature of assay [20]: BSK_KF3CT_SRB: Viability Assessment in the BioMAP Diversity Plus: KF3CT Assay (AID 2283069).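 Also: fitted for both signal gain and loss against DMSO baseline.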 To be noted: primary human keratinocytes with fibroblasts. The method in brief:
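Overt cytotoxicity is assessed as total protein by sulforhodamine B staining in parallel human skin co-cultures at 24 h after dosing. DMSO serves as negative control and baseline.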

`Oc1c(Cl)cc(Cl)c(Cl)c1Cl`: the outcome in assay [1], in assay [2], in [3], in assay [5], in [8] and in [9] was inactive. In addition, the result in assay [11], in [14], in [15] and in assay [20] was inactive. The AC50 was 31.1 µM (active) in assay [4]; 3.97 µM (active) in assay [6]; 10.4 µM (active) in [7]; 27.7 µM (active) in assay [10]; 28.7 µM (active) in assay [12]; 32.1 µM (active) in assay [13]. For the same molecule, the AC50 in assay [16] was 23.3 µM (active); in assay [17], 24.6 µM (active); in assay [18] it was 20 µM (active); in assay [19], 20 µM (active).

`CCCCCCCCCCCC(=O)N(C)CC(=O)O`: the result in [1], in assay [2], in [3], in [4], in [5] and in assay [6] was inactive. Moreover, the outcome in assay [8], in assay [9], in [10], in assay [11], in assay [12] and in assay [13] was inactive. For the same molecule, the outcome in assay [14], in assay [15], in [16], in assay [17], in [18] and in [19] was inactive. Also, in assay [20], the outcome was inactive. In addition, the AC50 in assay [7] was 8.61 µM (active) and 24.7 µM (active).

On to `C[N+](C)(C)CCCNS(=O)(=O)C(F)(F)C(F)(F)C(F)(F)C(F)(F)C(F)(F)C(F)(F)C(F)(F)C(F)(F)F`, for which the outcome in [1], in assay [2], in [3], in assay [5], in assay [6] and in [8] was inactive. Further, the outcome in assay [13], in assay [14], in [15] and in assay [18] was inactive. In addition, the half-maximal activity concentration (AC50) in assay [2] was 30 µM (active); in assay [4], 48.5 µM (active) and 48.9 µM (active); in [7], 11.4 µM (active) and 5.3 µM (active); in [9], 49.3 µM (active) and 45.2 µM (active); in assay [10], 1.44 µM (active) and 220 nM (active); in assay [11] it was 46.1 µM (active) and 48.7 µM (active). Further, the AC50 is 55.3 µM (active) and 47.5 µM (active) in [12]; 38.9 µM (active) and 50.2 µM (active) in assay [16]; 47.8 µM (active) and 53.5 µM (active) in assay [17]; 47.6 µM (active) in assay [18]; 42.7 µM (active) and 46.7 µM (active) in assay [19]; 49.8 µM (active) and 51.4 µM (active) in [20].

Consider `Nc1nc(N)nc(-c2ccccc2)n1`, for which the result in assay [1], in [2], in assay [3], in assay [4], in assay [5] and in [6] was inactive. In addition, the result in [7], in [8], in [9], in [10], in assay [11] and in assay [12] was inactive. Also, the outcome in assay [13], in [14], in assay [15], in assay [16], in assay [17] and in assay [18] was inactive. Besides, the result in assay [19] and in assay [20] was inactive. Besides, the figures for the AC50 in [3] and in assay [6] were 0.0609 µM (active) and 0.268 µM (active), respectively.

Take `CC=C(C)C=CC=C(C)C`: the result in assay [1], in assay [2], in assay [4], in assay [5], in [7] and in [8] was inactive. The outcome in assay [9], in [12], in [13], in [14], in assay [15] and in [18] was inactive. Also, the result in assay [19] and in [20] was inactive. Further, the AC50 in assay [3] was 3.97 µM (active); in assay [6], 16.8 µM (active); in [10] it was 15.7 µM (active); in assay [11], 3.97 µM (active); in [16], 6.06 µM (active); in [17], 0.016 µM (active).

Consider `c1ccc2c(c1)[nH]c1ccccc12`, for which the result in [1], in assay [2], in assay [3], in assay [4], in assay [5] and in assay [6] was inactive. The result in assay [7], in assay [8], in assay [9], in assay [10], in assay [11] and in assay [12] was inactive. Also, the result in [13], in assay [14], in [15], in [16], in assay [17] and in assay [18] was inactive. Also, the result in assay [19] and in [20] was inactive.
